Some test systems named below: DU-145 prostate; K-562 leukemia; MALME-3M melanoma; MDA-MB-231 breast; RXF 393 renal; SF-268 CNS; SF-295 CNS; SF-539 CNS; UACC-257 melanoma; M14 melanoma.
Holding throughout (experiment): NCI-60 one-dose screen, 48 h (100 = growth as untreated, 0 = no growth, -100 = all killed)
Holding throughout (details): 10 µM unless noted

Compounds without any hit were thinned out: in the full panel of roughly 83,000, 20% have a hit.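 Testing used 96-well plates and a 48-hour single-concentration exposure. Example: -40 means 40% of the starting cells died.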 Unmarked numbers belong to inactive results. Active and inactive are the calls of the source. The calls were made as follows: active = growth percent below 10; inactive = the rest.

These results are taken from PubChem BioAssay (NCI).

Turning to `O=C(Nc1c(Cl)cc(Cl)cc1Cl)ON=C1CCCCC1`, the growth is 94.9% in the test on DU-145 prostate; 105% with K-562 leukemia; 101% in the test on MALME-3M melanoma; 101% with MDA-MB-231 breast; 116% in the test on RXF 393 renal; 91.7% in the test on SF-268 CNS. In addition, the growth in the test with SF-295 CNS is 102%; in the test with SF-539 CNS it was 97.4%; with UACC-257 melanoma, 102%; in the test with M14 melanoma it was 111%.

Consider `COC1OC(COC(C)=O)C(OC(C)=O)C(OC(C)=O)C1OC(C)=O` (stereo not given), for which the growth in the test with DU-145 prostate was 111%; in the test with K-562 leukemia it was 102%; in the test with MALME-3M melanoma, 96.9%; with MDA-MB-231 breast it was 90%; in the test with RXF 393 renal, 114%; with SF-268 CNS, 101%. Besides, the growth is 90.1% with SF-295 CNS, 98.4% with SF-539 CNS, 85% in the test with UACC-257 melanoma and 104% in the test on M14 melanoma.

Consider `Oc1cccnc1CN1CCCC1`, for which the growth with DU-145 prostate was 113%; with K-562 leukemia, 99.5%; with MALME-3M melanoma, 107%; in the test with MDA-MB-231 breast it was 105%; in the test on RXF 393 renal, 116%; in the test with SF-268 CNS, 104%. Moreover, the growth in the test on SF-295 CNS was 113%; in the test on SF-539 CNS it was 102%; with UACC-257 melanoma it was 98.3%; in the test with M14 melanoma, 112%.

As to `CC1(C)CCC(C)(C)NC(=S)N1`, the growth in the test on DU-145 prostate was 107%; in the test on K-562 leukemia it was 103%; in the test on MALME-3M melanoma it was 97.3%; in the test on MDA-MB-231 breast it was 111%; in the test with RXF 393 renal it was 112%; in the test on SF-268 CNS, 105%. For the same compound, the growth is 102% in the test on SF-295 CNS, 105% in the test on SF-539 CNS, 113% in the test with UACC-257 melanoma and 98.9% in the test with M14 melanoma.

Take `O=C1C=Cc2ccccc2/C1=C/c1[nH]c(=O)[nH]c1O`: the growth with DU-145 prostate is 54.5%; with K-562 leukemia it was 26%; in the test on MALME-3M melanoma it was 23.5%; with MDA-MB-231 breast, 62.6%; in the test with RXF 393 renal, 34.2%; in the test on SF-268 CNS it was 55.2%. The growth with SF-295 CNS is 28.9%; with SF-539 CNS, 17.6%; in the test with UACC-257 melanoma, 2.03% (active); in the test on M14 melanoma, 22.3%.

Consider `OCCOc1ccc(-c2cc(-c3ccccn3)nc(-c3ccccn3)c2)cc1`, for which the growth was -10.2% (active) in the test on DU-145 prostate; -2.31% (active) with K-562 leukemia; 17.3% in the test on MALME-3M melanoma; 21.4% in the test with MDA-MB-231 breast; 2.52% (active) with RXF 393 renal; 15% in the test with SF-268 CNS. Also, the growth is 14.6% in the test with SF-295 CNS, -6.53% (active) in the test on SF-539 CNS, 1.35% (active) in the test on UACC-257 melanoma and -62.5% (active) in the test with M14 melanoma.

Consider `CCOC(=O)CO`, for which the growth is 120% with DU-145 prostate; 97.4% in the test on K-562 leukemia; 87% with MALME-3M melanoma; 109% with MDA-MB-231 breast; 93.7% in the test on RXF 393 renal; 115% in the test with SF-268 CNS. The growth in the test on SF-295 CNS was 103%; in the test on SF-539 CNS it was 119%; with UACC-257 melanoma, 102%; in the test on M14 melanoma, 104%.

`CN(C)c1ccc2nc3ccc(=[N+](C)C)cc-3oc2c1`: the growth in the test on DU-145 prostate was 59%; in the test on K-562 leukemia, 16.9%; in the test with MALME-3M melanoma it was -21.8% (active); with MDA-MB-231 breast, -14.6% (active); in the test with RXF 393 renal it was 89.6%; in the test with SF-268 CNS, -17.5% (active). The growth in the test on SF-295 CNS is 50.3%; in the test on SF-539 CNS, 7.14% (active); with UACC-257 melanoma, -30.1% (active); with M14 melanoma, 3.87% (active).

For `Cc1cc(Nc2ccc3c(c2)OCO3)c2cc3c(cc2n1)OCO3`, the growth was 3.67% (active) in the test on DU-145 prostate; 36.8% with K-562 leukemia; 24.4% with MALME-3M melanoma; 32.3% in the test with MDA-MB-231 breast; 6.97% (active) in the test on RXF 393 renal; 37.9% with SF-268 CNS. Besides, the growth is -62.6% (active) in the test with SF-295 CNS, -15.5% (active) in the test with SF-539 CNS, 75.7% with UACC-257 melanoma and -16.7% (active) in the test on M14 melanoma.

`Cc1ccc(C2CCCCC2)cc1Br`: the growth with DU-145 prostate is 105%; in the test on K-562 leukemia it was 100%; in the test on MALME-3M melanoma, 100%; in the test on MDA-MB-231 breast, 97.4%; in the test with RXF 393 renal, 105%; with SF-268 CNS, 99.5%. Also, the growth with SF-295 CNS is 95.5%; with SF-539 CNS it was 101%; with UACC-257 melanoma, 88.8%; in the test on M14 melanoma it was 98.6%.

In the case of `Cc1cc(C(=O)NN)c(C#N)c(=O)[nH]1`, the growth in the test on DU-145 prostate is 106%; with K-562 leukemia, 116%; in the test with MALME-3M melanoma it was 103%; with MDA-MB-231 breast, 106%; with RXF 393 renal, 99.5%; in the test with SF-268 CNS, 116%. Besides, the growth with SF-295 CNS is 127%; in the test with SF-539 CNS, 87.7%; in the test on UACC-257 melanoma it was 95.4%; with M14 melanoma it was 100%.

With `N#C/C(=C\c1ccc2c(c1)OCO2)c1ccccc1`, the growth was 106% with DU-145 prostate; 21.4% in the test on K-562 leukemia; 80.7% in the test on MALME-3M melanoma; 66.8% in the test with MDA-MB-231 breast; 83.6% in the test with RXF 393 renal; 86.4% with SF-268 CNS. Also, the growth was 71.3% in the test with SF-295 CNS, 80% with SF-539 CNS, 85.8% with UACC-257 melanoma and 59% in the test on M14 melanoma.

Regarding `OCCc1ccc(Cl)cc1`, the growth in the test on DU-145 prostate was 109%; with K-562 leukemia, 99.9%; with MALME-3M melanoma, 99.5%; in the test on MDA-MB-231 breast it was 96.9%; with RXF 393 renal, 112%; in the test on SF-268 CNS it was 99.9%. Further, the growth with SF-295 CNS was 94.9%; in the test on SF-539 CNS, 93.9%; in the test with UACC-257 melanoma, 86.6%; in the test on M14 melanoma, 99.2%.

Take `OCc1cccnc1`: the growth was 111% in the test on DU-145 prostate; 117% in the test on K-562 leukemia; 121% with MALME-3M melanoma; 103% in the test with MDA-MB-231 breast; 112% with RXF 393 renal; 97.7% in the test with SF-268 CNS. In addition, the growth in the test with SF-295 CNS was 99%; in the test on SF-539 CNS, 95.3%; in the test on UACC-257 melanoma, 91.2%; in the test with M14 melanoma, 98.2%.
